Screening results (PubChem)
KCNQ2 enhance – potentiators of rat KCNQ2 potassium channel; O88943; CHO-K1 KCNQ2, FluxOR thallium flux fluorescence; active compounds read high; B-score at 10 µM; 310,000 compounds, 0.54% hits; AID 2239;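 active = fluorescence ratio B-score at least 3 SD of library B-scores, with initial fluorescence B-score within 3 of them, cut at about 5.3 in these data; same plate scores as AID 2156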;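 note: B-score of peak minus minimum over baseline fluorescence ratio after K+ and Tl+ stimulus; positive B-score means potentiation of KCNQ2 with more thallium influx and brighter signal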
Target sequence (O88943 whole entry, looked up): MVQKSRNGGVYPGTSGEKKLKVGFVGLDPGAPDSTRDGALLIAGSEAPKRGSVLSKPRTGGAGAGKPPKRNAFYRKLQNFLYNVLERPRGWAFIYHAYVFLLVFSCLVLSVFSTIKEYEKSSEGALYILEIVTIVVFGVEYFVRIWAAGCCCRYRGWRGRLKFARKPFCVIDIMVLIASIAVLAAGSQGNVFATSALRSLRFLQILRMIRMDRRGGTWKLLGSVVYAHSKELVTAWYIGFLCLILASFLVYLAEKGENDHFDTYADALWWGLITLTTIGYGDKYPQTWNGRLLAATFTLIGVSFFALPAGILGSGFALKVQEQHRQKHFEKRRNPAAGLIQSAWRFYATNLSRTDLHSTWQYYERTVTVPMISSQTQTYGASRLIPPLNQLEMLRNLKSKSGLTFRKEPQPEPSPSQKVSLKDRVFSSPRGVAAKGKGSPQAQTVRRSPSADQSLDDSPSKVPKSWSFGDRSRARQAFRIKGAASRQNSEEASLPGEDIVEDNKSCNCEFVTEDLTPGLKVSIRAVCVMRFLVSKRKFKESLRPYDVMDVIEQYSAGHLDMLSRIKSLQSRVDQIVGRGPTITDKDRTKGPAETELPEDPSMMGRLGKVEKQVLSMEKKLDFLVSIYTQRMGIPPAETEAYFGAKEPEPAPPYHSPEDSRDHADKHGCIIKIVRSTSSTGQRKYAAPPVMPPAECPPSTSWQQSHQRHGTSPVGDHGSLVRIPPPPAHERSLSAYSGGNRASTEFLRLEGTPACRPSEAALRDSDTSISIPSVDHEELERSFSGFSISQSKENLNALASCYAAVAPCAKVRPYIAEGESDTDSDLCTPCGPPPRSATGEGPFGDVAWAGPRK
KCNQ2 block – inhibitors of rat KCNQ2 potassium channel. O88943. CHO-K1 KCNQ2, FluxOR thallium flux, 20 min; active compounds read low. B-score at 10 µM. 310,000 compounds, 1.1% hits. AID 2156;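 active = fluorescence ratio B-score at most minus 3 library SDs, with starting brightness B-score within 2 library SDs, cut at about -5.5 in these data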
Hits are given with their value; - = inactive; . = not tested or not shown. An excerpt weighted towards active compounds, which were near 1.6% of everything screened.

SMILES	KCNQ2 enhance	KCNQ2 block
O=C(Nc1cccc(OC(=O)c2ccc(Br)o2)c1)c1ccccc1	.	-
CC(C)CC1(C(=O)NCCc2c[nH]c3ccccc23)C=CCN1C(=O)c1ccccc1 (centres undefined)	-	-6.4
O=C(Nc1cccc(Cl)c1)N(CCN1CCOCC1)Cc1cccc(Cl)c1	-	-7.3
O=c1[nH]c(-c2ccccc2)nc(-c2ccccc2)c1Cl	-	-
COC(=O)c1ccc(-c2ncc[nH]2)cc1	-	-
CCc1ccc(N2CC(C(=O)NC3CCCCC3C)CC2=O)cc1 (centres undefined)	.	-
COc1cc2c(cc1NC(=O)CSc1nnc(Cc3cccs3)n1Cc1ccco1)oc1ccccc12	.	-
CCOC(=O)c1ccccc1NC(=O)c1cn(-c2ccc(C)c(C)c2)c(=O)c2ccccc12	-	-6.4
O=C(OCc1ccccc1Cl)c1cccnc1Cl	.	-
COc1ccc(S(=O)(=O)NC2CC3CCC2C3)cc1 (centres undefined)	-	-
Cc1noc(C)c1CSc1nc2[nH]ncc2c(=O)n1-c1ccccc1	.	-
Cn1nc(C(F)(F)F)c(/C=N/OC(=O)c2ccccc2)c1Cl	.	-
COc1ccccc1OCCNc1cc(N2CCCCC2)ccc1[N+](=O)[O-]	.	-
CC1CN(C(=O)/C=C/c2ccc(SC(F)F)cc2)CC(C)O1 (centres undefined)	.	-
COc1ccc(C2CC(C)(c3ccc(OC)cc3OC)Nc3ccccc3N2)c(OC)c1 (centres undefined)	-	-6.4
COc1ccc(N(CC(=O)NCc2ccccc2OC)S(=O)(=O)c2ccccc2)cc1	.	-
Cc1ccc(-c2nn(-c3ccccc3)cc2NC(=O)CCl)cc1	.	-
CC(=O)N/C(=C\c1ccc(F)cc1)C(=O)OCc1ccccc1	.	-
Cc1ccc(S(=O)(=O)NC2c3cccc4cccc(c34)C2Sc2nc(C)cc(C)n2)cc1 (centres undefined)	-	-6.4
C=CCn1c(=O)c(C(=O)Nc2ccc(C)cn2)c(O)c2ccccc21	.	-
CN(C)c1nc(NCc2ccccc2)nc(SCC(=O)Nc2ccccc2)n1	-	-
O=C(CCc1ccccc1)c1c(O)cc(O)cc1O	-	-8.2
CO/C=C\C=C/c1nnn(-c2ccc(Cl)cc2)n1	-	-6.9
O=C(CSc1nnc(COc2ccc(Cl)cc2)o1)N1CCCC1	-	-
CC1CN(C(=O)/C=C/c2ccccc2Cl)CC(C)O1 (centres undefined)	-	-
SMILES	KCNQ2 enhance	KCNQ2 block
Cc1ccc(S(=O)(=O)N(CC(=O)Nc2ccccc2)C(=O)N2CCN(C)CC2)cc1	.	-
Cc1ccc(S(=O)(=O)N(C(=N)N)c2nc(N(C)C)nc(N(C)C)n2)cc1	.	-
Cc1nc2nc(C)c(NS(=O)(=O)c3ccc(C4CCCCC4)cc3)c(=O)n2[nH]1	-	-
CC(C)(C)C1CCc2c(sc(NC(=O)c3cccs3)c2C(=O)N2CCCCC2)C1 (centres undefined)	-	-8.1
Cc1ccc2nc(-c3ccccc3)cc(C(=O)NCC(c3ccco3)N(C)C)c2c1 (centres undefined)	-	-5.8
O=C(NCc1ccncc1)C1CCCN(S(=O)(=O)c2cc(Cl)ccc2Cl)C1 (centres undefined)	-	-
O=C(CSc1nnc(Cc2cccs2)n1Cc1ccco1)Nc1ccc(Br)cc1	-	-6.7
CCOC(=O)CNC(c1ccccc1)c1cc(Br)ccc1NC(C)=O (centres undefined)	.	-
COc1ccc(CNC(=O)N[C@@H](CC(C)C)C(=O)O)cc1OC	.	-
COc1ccccc1CN(C)C(=O)c1cnc(C)cn1	-	-
COc1ccc(C(CNC(=O)CCNC(=O)c2ccccc2OC)N2CCCC2)cc1 (centres undefined)	-	-
CN(C)c1ccc(/C=N/n2c(C3CCCCC3)n[nH]c2=S)cc1	.	-
Cc1ccc(S(=O)(=O)NCC(C)n2nc(C)nc2C)cc1 (centres undefined)	-	-
CCOc1ccc(NS(=O)(=O)c2c(C(=O)N3CCCCCC3)c(C)n(C)c2C)cc1	-	-
Cc1cccnc1NC(=O)CSc1ncnc2sc(C)c(C)c12	.	-
CC(=O)N1CCN(c2ccccc2NC(=O)COc2cc(C)ccc2C(C)C)CC1	-	-7.8
COC(=O)c1c(-c2ccccc2)csc1NC(=O)CSc1ncnc2sc(C)c(C)c12	-	-5.6
Cc1cc(C)nc(SC2CCCCC2NS(=O)(=O)c2ccccc2)n1 (centres undefined)	-	-
O=C1CCc2cc(S(=O)(=O)Nc3ccc(F)cc3)cc3c2N1CC3	-	-
C=CCN(CC=C)Cc1c(O)ccc2c(=O)c(-c3ccccc3)coc12	-	-
OCC[C@@H]1C[C@H](O)[C@@H](O)[C@]2(CCCc3ccccc3O2)O1	-	-
CC(C)=CCc1c(O)cc2c(c1O)C(=O)CC(c1ccccc1)O2 (centres undefined)	-	-
CCCNS(=O)(=O)/C=C/c1ccccc1	-	-
O=C(CSc1nnnn1-c1cccc(O)c1)NC1CC1	-	-
COC(=O)/C(=C\c1ccc2c(c1)c1ccccc1n2C)NC(=O)c1ccccc1	-	-7.6
COC1(OC)C(/C=C/c2ccc(C)cc2)C(C#N)(C#N)C1(OC)OC (centres undefined)	-	-7.5
